Assay [1] addresses Protein kinase C gamma type (Homo sapiens) (UniProt P05129). As to conditions: at 1 µM.
Assay [2] has as its target T1, Protein kinase C iota type (Homo sapiens) (UniProt P41743).
T1 sequence (whole entry): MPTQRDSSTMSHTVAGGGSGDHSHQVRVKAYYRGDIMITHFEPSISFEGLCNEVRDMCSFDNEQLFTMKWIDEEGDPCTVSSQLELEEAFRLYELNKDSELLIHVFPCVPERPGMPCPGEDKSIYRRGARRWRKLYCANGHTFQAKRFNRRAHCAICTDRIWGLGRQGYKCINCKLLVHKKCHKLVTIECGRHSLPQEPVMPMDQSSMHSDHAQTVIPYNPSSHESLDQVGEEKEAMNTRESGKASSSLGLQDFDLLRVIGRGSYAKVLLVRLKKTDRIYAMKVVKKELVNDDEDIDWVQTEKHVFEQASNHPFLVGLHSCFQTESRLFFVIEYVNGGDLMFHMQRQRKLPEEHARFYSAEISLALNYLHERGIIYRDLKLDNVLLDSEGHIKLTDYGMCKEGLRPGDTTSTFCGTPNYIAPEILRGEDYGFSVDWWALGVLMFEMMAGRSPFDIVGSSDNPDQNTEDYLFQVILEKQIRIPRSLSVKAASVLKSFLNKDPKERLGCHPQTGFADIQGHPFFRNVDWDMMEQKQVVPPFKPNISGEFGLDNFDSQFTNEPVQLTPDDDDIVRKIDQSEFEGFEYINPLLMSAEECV
As to conditions: at 0.1 µM.

For assay [3], the target named is T1, Protein kinase C iota type (Homo sapiens). The settings on record: at 1 µM.
Assay [4] concerns the target Protein kinase C theta type (Homo sapiens) (UniProt Q04759). The settings on record: at 0.1 µM.
For assay [5] the target is unchanged. The settings on record: at 1 µM.
The target of assay [6] is Protein kinase C beta type (Homo sapiens) (UniProt P05771). As to conditions: at 0.1 µM.
Assay [7] has the same target. As to conditions: at 1 µM.
Assay [8] concerns the target T2, Serine/threonine-protein kinase D1 (Homo sapiens) (UniProt Q15139).
T2 sequence (whole entry): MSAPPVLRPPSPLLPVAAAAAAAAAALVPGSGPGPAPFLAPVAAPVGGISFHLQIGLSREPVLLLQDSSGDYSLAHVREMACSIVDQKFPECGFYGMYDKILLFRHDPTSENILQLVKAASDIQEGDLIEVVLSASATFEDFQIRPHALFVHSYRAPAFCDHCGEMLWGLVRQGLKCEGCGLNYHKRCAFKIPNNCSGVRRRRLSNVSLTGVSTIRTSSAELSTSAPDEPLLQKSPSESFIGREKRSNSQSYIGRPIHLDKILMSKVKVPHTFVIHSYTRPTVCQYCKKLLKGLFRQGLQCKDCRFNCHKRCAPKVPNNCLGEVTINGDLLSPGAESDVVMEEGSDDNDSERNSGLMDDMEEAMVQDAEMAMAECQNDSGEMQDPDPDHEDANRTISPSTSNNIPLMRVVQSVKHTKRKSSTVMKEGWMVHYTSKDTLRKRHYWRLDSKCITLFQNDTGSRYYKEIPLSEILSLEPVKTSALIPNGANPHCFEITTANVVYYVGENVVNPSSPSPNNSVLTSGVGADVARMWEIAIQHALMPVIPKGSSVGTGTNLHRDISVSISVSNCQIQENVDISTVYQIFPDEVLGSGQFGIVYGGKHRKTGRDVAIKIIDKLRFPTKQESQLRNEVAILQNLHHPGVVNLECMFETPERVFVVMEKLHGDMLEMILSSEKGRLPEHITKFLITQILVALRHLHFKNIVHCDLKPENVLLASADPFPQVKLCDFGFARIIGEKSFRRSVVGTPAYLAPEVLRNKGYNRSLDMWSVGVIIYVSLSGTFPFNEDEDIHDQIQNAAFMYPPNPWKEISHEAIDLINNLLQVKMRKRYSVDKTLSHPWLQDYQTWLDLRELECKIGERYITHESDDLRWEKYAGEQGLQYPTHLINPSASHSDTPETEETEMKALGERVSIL
As to conditions: at 0.1 µM.

The target of assay [9] is T2, Serine/threonine-protein kinase D1 (Homo sapiens). The settings on record: at 1 µM.
For assay [10], the target named is T3, Serine/threonine-protein kinase D2 (Homo sapiens) (UniProt Q9BZL6).
T3 sequence (whole entry): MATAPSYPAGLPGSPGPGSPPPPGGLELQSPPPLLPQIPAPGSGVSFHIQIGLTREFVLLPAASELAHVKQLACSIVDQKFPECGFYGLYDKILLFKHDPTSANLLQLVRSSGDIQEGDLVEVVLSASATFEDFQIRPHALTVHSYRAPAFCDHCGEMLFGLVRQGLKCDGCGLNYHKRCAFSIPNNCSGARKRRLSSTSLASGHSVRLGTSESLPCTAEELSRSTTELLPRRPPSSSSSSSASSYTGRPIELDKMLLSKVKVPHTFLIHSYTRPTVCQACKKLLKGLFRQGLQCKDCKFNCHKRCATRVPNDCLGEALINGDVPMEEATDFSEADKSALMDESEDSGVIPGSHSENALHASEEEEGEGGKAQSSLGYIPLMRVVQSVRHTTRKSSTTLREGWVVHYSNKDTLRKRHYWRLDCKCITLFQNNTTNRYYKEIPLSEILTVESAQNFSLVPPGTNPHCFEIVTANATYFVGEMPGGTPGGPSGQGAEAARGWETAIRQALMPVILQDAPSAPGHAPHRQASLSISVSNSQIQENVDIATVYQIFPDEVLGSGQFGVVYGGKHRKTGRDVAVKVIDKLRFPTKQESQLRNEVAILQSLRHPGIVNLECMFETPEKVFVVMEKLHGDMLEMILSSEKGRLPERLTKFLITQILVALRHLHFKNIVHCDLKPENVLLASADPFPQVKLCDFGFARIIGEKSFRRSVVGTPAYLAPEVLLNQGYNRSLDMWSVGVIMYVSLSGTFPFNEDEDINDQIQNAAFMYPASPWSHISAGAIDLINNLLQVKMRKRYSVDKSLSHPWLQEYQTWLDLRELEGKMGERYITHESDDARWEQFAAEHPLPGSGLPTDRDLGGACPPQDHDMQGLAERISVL
As to conditions: at 0.1 µM.

The target of assay [11] is T3, Serine/threonine-protein kinase D2 (Homo sapiens). As to conditions: at 1 µM.
Assay [12] has as its target T4, Serine/threonine-protein kinase D3 (Homo sapiens) (UniProt O94806).
T4 sequence (whole entry): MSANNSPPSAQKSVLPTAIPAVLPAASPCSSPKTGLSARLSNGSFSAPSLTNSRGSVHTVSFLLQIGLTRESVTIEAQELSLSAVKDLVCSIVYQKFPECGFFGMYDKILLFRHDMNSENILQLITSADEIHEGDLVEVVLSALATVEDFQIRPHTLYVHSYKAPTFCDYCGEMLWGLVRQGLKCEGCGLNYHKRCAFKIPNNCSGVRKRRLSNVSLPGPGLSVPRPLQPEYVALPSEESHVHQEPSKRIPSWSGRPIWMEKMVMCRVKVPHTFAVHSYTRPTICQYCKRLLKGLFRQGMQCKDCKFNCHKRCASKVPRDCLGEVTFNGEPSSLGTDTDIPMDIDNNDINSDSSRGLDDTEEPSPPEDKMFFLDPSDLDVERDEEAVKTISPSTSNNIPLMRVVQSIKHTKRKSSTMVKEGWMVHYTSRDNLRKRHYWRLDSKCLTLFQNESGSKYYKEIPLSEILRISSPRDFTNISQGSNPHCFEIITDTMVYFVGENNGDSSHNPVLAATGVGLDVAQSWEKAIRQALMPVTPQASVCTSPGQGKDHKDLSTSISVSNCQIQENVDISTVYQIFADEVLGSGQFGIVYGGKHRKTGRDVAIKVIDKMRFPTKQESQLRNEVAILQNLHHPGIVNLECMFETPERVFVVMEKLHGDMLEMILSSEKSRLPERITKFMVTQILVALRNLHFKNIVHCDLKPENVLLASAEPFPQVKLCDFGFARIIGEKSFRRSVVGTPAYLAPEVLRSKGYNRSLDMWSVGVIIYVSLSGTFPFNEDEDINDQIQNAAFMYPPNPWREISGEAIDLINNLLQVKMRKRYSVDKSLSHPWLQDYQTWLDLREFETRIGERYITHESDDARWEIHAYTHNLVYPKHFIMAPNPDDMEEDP
As to conditions: at 0.1 µM.

In assay [13] the target is T4, Serine/threonine-protein kinase D3 (Homo sapiens). As to conditions: at 1 µM.
Assay [14] deals with T5, cGMP-dependent protein kinase 1 (Homo sapiens) (UniProt Q13976).
T5 sequence (whole entry): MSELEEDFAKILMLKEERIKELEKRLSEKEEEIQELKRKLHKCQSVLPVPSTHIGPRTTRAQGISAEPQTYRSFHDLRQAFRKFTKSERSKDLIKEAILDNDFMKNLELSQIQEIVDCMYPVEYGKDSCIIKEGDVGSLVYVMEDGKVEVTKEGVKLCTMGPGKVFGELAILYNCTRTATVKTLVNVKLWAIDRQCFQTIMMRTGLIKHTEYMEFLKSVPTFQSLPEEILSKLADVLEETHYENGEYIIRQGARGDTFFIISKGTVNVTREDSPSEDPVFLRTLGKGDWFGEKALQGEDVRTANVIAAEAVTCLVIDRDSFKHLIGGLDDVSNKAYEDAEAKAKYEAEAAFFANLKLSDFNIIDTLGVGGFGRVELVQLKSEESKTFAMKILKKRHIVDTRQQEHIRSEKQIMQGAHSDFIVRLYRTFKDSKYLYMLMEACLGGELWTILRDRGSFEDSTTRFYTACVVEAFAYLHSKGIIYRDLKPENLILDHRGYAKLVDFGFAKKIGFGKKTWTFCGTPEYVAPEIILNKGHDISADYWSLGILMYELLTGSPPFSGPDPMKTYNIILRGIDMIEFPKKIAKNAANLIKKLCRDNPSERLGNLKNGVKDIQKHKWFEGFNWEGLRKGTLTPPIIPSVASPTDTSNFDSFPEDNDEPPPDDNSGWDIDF
As to conditions: at 0.1 µM.

The target of assay [15] is T5, cGMP-dependent protein kinase 1 (Homo sapiens). The settings on record: at 1 µM.
Assay [16] deals with T6, cGMP-dependent protein kinase 2 (Homo sapiens) (UniProt Q13237).
T6 sequence (whole entry): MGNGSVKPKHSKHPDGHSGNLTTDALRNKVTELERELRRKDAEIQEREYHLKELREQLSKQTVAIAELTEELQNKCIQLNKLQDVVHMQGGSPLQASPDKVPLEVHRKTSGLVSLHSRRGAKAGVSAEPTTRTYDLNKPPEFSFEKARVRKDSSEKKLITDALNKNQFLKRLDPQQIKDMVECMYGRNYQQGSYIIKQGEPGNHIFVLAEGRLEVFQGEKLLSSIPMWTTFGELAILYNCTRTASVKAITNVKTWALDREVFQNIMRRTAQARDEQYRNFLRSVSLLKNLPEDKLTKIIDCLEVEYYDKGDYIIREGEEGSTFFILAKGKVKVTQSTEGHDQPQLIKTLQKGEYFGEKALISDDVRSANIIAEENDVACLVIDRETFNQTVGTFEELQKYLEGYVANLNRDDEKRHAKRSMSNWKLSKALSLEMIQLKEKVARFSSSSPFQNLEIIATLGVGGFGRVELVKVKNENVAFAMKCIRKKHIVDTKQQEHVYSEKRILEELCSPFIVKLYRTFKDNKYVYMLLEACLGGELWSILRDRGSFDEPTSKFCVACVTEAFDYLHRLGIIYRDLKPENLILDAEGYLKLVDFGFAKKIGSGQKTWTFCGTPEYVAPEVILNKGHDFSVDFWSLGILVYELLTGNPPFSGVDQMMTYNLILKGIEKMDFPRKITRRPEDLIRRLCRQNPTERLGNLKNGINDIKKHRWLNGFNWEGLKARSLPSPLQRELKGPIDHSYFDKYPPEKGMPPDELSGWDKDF
The settings on record: at 0.1 µM.

In assay [17] the target is T6, cGMP-dependent protein kinase 2 (Homo sapiens). The settings on record: at 1 µM.
The target of assay [18] is T7, cAMP-dependent protein kinase catalytic subunit PRKX (Homo sapiens) (UniProt P51817).
T7 sequence (whole entry): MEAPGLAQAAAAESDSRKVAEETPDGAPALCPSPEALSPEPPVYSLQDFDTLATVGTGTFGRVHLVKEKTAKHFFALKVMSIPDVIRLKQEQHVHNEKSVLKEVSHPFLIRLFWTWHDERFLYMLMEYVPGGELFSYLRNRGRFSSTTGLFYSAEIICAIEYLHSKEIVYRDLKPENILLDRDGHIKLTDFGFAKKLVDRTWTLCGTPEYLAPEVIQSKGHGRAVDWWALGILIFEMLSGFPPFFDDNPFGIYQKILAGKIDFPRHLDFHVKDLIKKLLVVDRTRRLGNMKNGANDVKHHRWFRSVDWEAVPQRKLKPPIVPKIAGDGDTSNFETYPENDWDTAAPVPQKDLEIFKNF
The settings on record: at 0.1 µM.

The target in assay [19] is T7, cAMP-dependent protein kinase catalytic subunit PRKX (Homo sapiens). The settings on record: at 1 µM.
Assay [20] deals with Rho-associated protein kinase 1 (Homo sapiens) (UniProt Q13464). The settings on record: at 0.1 µM.
Chain of Rho-associated protein kinase 1 (Homo sapiens) (Q13464 2-1354 limits assumed): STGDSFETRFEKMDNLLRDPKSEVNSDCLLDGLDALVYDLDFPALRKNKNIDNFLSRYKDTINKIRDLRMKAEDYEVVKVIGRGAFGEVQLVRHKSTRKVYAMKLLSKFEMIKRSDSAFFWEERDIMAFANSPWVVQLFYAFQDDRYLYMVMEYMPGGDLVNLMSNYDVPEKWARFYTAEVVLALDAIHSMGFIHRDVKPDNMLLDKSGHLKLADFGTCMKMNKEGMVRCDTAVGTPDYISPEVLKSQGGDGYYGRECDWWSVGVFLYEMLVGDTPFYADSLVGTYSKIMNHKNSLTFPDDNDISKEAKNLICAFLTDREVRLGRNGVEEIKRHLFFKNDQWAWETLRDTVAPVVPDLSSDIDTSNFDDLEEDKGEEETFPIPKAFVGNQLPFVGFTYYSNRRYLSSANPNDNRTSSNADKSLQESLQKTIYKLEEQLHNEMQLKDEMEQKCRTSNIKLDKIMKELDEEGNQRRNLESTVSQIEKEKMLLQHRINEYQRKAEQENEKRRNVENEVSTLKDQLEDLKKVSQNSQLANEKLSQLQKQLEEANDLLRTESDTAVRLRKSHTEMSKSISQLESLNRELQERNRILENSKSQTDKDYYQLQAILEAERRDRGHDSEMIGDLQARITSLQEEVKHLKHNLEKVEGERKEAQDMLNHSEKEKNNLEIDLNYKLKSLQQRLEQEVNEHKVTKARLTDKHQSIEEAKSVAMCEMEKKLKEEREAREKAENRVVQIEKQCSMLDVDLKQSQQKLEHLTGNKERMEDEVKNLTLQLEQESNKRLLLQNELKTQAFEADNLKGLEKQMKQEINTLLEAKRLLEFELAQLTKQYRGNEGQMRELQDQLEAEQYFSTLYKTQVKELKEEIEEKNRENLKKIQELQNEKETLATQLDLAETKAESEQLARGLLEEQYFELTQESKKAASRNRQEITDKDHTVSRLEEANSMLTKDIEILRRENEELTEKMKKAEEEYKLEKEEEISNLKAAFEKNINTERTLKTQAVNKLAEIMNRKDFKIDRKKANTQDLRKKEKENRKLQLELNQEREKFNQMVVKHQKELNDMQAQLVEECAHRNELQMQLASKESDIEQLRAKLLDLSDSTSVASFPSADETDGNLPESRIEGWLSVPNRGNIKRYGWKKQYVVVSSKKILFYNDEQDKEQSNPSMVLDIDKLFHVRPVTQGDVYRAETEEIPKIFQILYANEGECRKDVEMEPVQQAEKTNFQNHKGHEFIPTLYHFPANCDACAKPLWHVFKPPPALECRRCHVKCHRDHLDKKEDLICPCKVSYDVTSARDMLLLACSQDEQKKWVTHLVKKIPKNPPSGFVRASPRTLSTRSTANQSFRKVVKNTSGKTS

Chain of Protein kinase C theta type (Homo sapiens) (Q04759 whole entry, looked up): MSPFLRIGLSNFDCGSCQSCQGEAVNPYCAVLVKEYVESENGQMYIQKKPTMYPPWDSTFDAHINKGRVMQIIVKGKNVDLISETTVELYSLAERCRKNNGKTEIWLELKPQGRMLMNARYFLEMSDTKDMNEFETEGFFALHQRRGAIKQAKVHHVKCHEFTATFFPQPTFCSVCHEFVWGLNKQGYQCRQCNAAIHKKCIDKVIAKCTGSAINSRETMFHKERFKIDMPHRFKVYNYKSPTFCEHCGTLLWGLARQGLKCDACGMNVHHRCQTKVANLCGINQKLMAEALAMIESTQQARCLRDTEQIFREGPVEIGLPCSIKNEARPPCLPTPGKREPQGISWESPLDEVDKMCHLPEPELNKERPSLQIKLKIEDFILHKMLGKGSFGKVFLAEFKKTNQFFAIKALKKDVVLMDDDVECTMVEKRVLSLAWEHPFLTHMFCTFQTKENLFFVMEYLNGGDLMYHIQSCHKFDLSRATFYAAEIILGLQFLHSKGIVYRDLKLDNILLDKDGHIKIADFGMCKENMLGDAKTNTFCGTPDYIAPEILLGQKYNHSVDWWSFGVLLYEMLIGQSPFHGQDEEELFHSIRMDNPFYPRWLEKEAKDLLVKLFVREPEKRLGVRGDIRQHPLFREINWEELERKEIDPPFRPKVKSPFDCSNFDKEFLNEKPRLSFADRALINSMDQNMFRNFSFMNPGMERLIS
Chain of Protein kinase C beta type (Homo sapiens) (P05771 2-671 limits assumed): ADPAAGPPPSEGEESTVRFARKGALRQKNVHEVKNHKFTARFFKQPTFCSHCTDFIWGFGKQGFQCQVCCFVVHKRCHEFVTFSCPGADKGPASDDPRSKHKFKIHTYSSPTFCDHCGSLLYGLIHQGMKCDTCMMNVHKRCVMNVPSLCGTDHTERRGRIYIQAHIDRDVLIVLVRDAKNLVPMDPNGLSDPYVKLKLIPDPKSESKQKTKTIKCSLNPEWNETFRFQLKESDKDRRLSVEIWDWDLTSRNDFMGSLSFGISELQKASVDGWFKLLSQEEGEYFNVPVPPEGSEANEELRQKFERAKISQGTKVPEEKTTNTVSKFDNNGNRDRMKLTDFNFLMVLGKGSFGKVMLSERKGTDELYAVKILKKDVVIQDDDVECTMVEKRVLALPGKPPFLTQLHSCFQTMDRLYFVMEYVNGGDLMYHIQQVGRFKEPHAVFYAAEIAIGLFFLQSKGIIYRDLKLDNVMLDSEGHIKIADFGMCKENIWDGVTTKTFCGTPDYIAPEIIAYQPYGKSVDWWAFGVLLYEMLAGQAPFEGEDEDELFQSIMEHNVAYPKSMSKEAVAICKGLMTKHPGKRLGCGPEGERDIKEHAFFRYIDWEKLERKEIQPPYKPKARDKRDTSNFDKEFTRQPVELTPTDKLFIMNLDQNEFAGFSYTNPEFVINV

Consider `CN1CCC(n2cnc(-c3ccc(F)cc3)c2-c2ccnc(Nc3ccccc3)n2)CC1`, for which the inhibition is 33.8% in assay [1]; 1.53% in assay [2]; 1.32% in [3]; 1.16% in [4]; 4.03% in assay [5]; 27.4% in assay [6]. Also, the inhibition in assay [7] was 66.5%; in [8], 5.32%; in [9] it was 39.6%; in assay [10], 7.44%; in assay [11], 46.5%; in assay [12], 6.42%. The inhibition in [13] is 43.5%; in assay [14], 1.69%; in [15], 3.29%; in [16] it was 0.99%; in assay [17], 5.8%; in assay [18] it was 1.37%. The figures for the inhibition in assay [19] and in [20] were 1.71% and -0.46%, respectively.

For `CCn1cc(-c2ccnc3[nH]ccc23)c(-c2cccc(NC(=O)Nc3ccc(OCc4ccccc4)cc3)c2)n1`, the inhibition in assay [1] is 2.68%; in assay [2], -0.3%; in assay [3], 0.28%; in assay [4], 0.93%; in [5], 1.88%; in assay [6], 0.47%. Besides, the inhibition in assay [7] turned out to be 1.93%; in assay [8], 2.3%; in [9], 5.37%; in assay [10], 18.8%; in assay [11], 2.85%; in assay [12] it was 1.53%. In addition, the inhibition in [13] turned out to be 4.36%; in assay [14], 2.12%; in assay [15], 1.15%; in assay [16] it was 2.48%; in assay [17], 1.43%; in [18], 4.18%. Further, the inhibition in assay [19] was 4.31%; in [20], -1.8%.

In general, inhibition refers to the drop in the measured response relative to a control, in per cent.
